Measured values reported in PubChem BioAssay (EPA / NIEHS).
Inconclusive results are not listed. The source made the active and inactive calls. The calls were made as follows, unless noted: active = hit-call score of the fitted dose curve at least 0.9, where 1 is the maximum; inactive = score below 0.9.

Experiments:
[1] = molecular target: Hepatocyte nuclear factor 4-alpha (Homo sapiens) (UniProt P41235); experiment: ATG_HNF4a_TRANS: Attagene TRANS-FACTORIAL HepG2 Assay for human Hepatocyte Nuclear Factor 4 alpha (HNF4a) (AID 2282982; active = hit-call score of the fitted dose curve at least 0.9, where 1 is the maximum); settings: HepG2 HNF4a transactivation reporter, mRNA readout
How it was run: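 Using HepG2 liver cells transfected with GAL4-UAS reporter units, chemical-induced mRNA increases were assessed after 24 hours. Fluorescent RT-PCR fragments were separated by capillary electrophoresis and compared with DMSO negative controls.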

[2] = ATG_M_06_TRANS: Attagene TRANS-FACTORIAL HepG2 Assay for M06 Transcription Factor (Internal Marker) (AID 2282983; active = hit-call score of the fitted dose curve at least 0.9, where 1 is the maximum); settings: HepG2 Attagene TRANS M06 internal marker reporter
How it was run: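 In this multiplexed HepG2 system, compounds are incubated 24 h with cells carrying GAL4-UAS reporter units. Reporter RNA is amplified and resolved by capillary electrophoresis, and induction is scored against DMSO.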

[3] = ATG_M_32_TRANS: Attagene TRANS-FACTORIAL HepG2 Assay for M32 Transcription Factor (Internal Marker) (AID 2282984; active = hit-call score of the fitted dose curve at least 0.9, where 1 is the maximum;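 also: transcript level of a background control reporter unit measured by RT-PCR and capillary electrophoresis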); settings: HepG2 Attagene TRANS M32 internal marker reporter
How it was run: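 Fluorescence-detected mRNA induction, HepG2 liver cells, 24 h after dosing. Multiple GAL4-UAS reporter units introduced by transient transfection; background-control endpoint analysed for gain of signal against DMSO.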

[4] = molecular target: Transcriptional activator Myb (Homo sapiens) (UniProt P10242); experiment: ATG_Myb_CIS: Attagene CIS-FACTORIAL HepG2 Assay for human Myeloblastosis (Myb) Proto-Oncogene Transcription Factor (AID 2282986); settings: HepG2 Attagene CIS-FACTORIAL Myb reporter transcription; actives raise or lower the signal
How it was run: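 Reporter mRNA is quantified by RT-PCR and capillary electrophoresis 24 h after dosing HepG2 cells transfected with cis-regulated reporter units, which track endogenous transcription factor activity. Gain and loss of signal are fitted versus DMSO baseline.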

[5] = molecular target: Nuclear respiratory factor 1 (Homo sapiens) (UniProt Q16656); experiment: ATG_NRF1_CIS: Attagene CIS-FACTORIAL HepG2 Assay for human Nuclear Respiratory Factor 1 (NRF1) Orphan Gene (AID 2282987); settings: HepG2 NRF1 cis-element reporter, Attagene multiplex; actives raise or lower the signal
How it was run: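 Endogenous NRF1-driven reporter transcription in transfected HepG2 cells after 24 h treatment. Readout: RT-PCR products, 6-FAM labelled and resolved by capillary electrophoresis; changes fitted both directions relative to DMSO.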

[6] = ATG_NFI_CIS: Attagene CIS-FACTORIAL HepG2 Assay for human Nuclear Factor I (NFI) (AID 2282989); settings: HepG2 cis-regulatory reporter, NFI response element transcription; actives raise or lower the signal
How it was run: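 Transfected HepG2 liver cells, exposed 24 h, supplied total RNA for oligo(dT) reverse transcription and reporter-specific PCR. Labelled, HpaI-cut fragments were sized by capillary electrophoresis; DMSO set the baseline for bidirectional fitting.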

[7] = molecular target: Myc proto-oncogene protein (Homo sapiens) (UniProt P01106); experiment: ATG_Myc_CIS: Attagene CIS-FACTORIAL HepG2 Assay for human Myelocytomatosis (Myc) Proto-Oncogene Transcription Factor (AID 2282990); settings: HepG2, Attagene cis-reporter transcription factor activity; actives raise or lower the signal
How it was run: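 DMSO-normalised, bidirectionally fitted reporter mRNA signal. HepG2 cells transfected with cis reporter constructs, treated 24 h; transcripts detected by RT-PCR, 6-FAM primer extension and CE.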

[8] = ATG_Oct_MLP_CIS: Attagene CIS-FACTORIAL HepG2 Assay for human Octamer-Binding Transcription Factor (Oct) (AID 2282993); settings: HepG2 Attagene cis-factorial Oct reporter, mRNA; actives raise or lower the signal
How it was run: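 Using HepG2 cells bearing transfected cis-reporter constructs, mRNA induction was read after 24 h by fluorescent RT-PCR and capillary electrophoresis, with DMSO defining baseline for gain- or loss-of-signal fits.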

[9] = molecular target: Cellular tumor antigen p53 (Homo sapiens) (UniProt P04637); experiment: ATG_p53_CIS: Attagene CIS-FACTORIAL HepG2 Assay for human p53 Transcription Factor (AID 2282994); settings: HepG2 p53 cis-element reporter, Attagene mRNA; actives raise or lower the signal
How it was run: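 In HepG2 cells, reporter transcription units under cis-regulatory promoters were transiently introduced. Following 24 h treatment, RNA was processed to labelled, digested cDNA fragments read by capillary electrophoresis; fitting was bidirectional versus DMSO.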

[10] = BSK_3C_TissueFactor: BioMAP Diversity Plus: 3C Assay for Tissue Factor Biomarker Activity (AID 2282997); settings: BioMAP 3C HUVEC, tissue factor biomarker readout; actives raise or lower the signal
How it was run: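 Readout: Tissue Factor ELISA. Cells: human primary umbilical vein endothelium. Time: 24 h after dosing. Analysis: bidirectional fit, DMSO baseline.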

[11] = BSK_3C_uPAR: BioMAP Diversity Plus: 3C Assay for Urokinase-type plasminogen activator receptor (uPAR) Biomarker Activity (AID 2282998); settings: BioMAP 3C HUVEC, uPAR biomarker ELISA; actives raise or lower the signal
How it was run: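 In this endothelial cell-based assay, human umbilical vein primary cells were treated with chemicals and harvested at 24 h. uPAR was quantified using ELISA, with gains or losses fitted relative to DMSO controls.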

[12] = BSK_3C_VCAM1: BioMAP Diversity Plus: 3C Assay for Vascular cell adhesion molecule 1 (VCAM1) Biomarker Activity (AID 2282999); settings: BioMAP 3C HUVEC, VCAM1 ELISA, cytokine-stimulated; actives raise or lower the signal
How it was run: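 Vascular primary endothelium (human umbilical vein) was exposed to chemicals and assayed 24 h later. VCAM-1 levels came from ELISA, with DMSO serving as baseline for bidirectional fitting.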

[13] = BSK_4H_Eotaxin3: BioMAP Diversity Plus: 4H Assay for Eotaxin 3 Biomarker Activity (AID 2283000); settings: primary human endothelial cells (HUVEC); actives raise or lower the signal;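 also: CCL26 protein level quantified by ELISA in parallel with SRB cytotoxicity check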
How it was run: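 HUVEC, 24 h post-dose, ELISA for Eotaxin-3/CCL26. Gain or loss of signal fitted bidirectionally vs DMSO baseline.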

[14] = molecular target: Oxysterols receptor LXR-beta (Homo sapiens) (UniProt P55055); experiment: ATG_LXRb_TRANS: Attagene TRANS-FACTORIAL HepG2 Assay for human Liver X Receptor beta (LXRb) (AID 2282981; active = hit-call score of the fitted dose curve at least 0.9, where 1 is the maximum); settings: HepG2 Attagene TRANS GAL4-LXRb reporter, mRNA
How it was run: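 Liver-derived HepG2 cells transfected with Gal4-responsive reporters were dosed for 24 h. Activation was scored as rise in reporter mRNA, by RT-PCR and capillary electrophoresis, above DMSO baseline.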

[15] = molecular target: Nuclear receptor subfamily 4 group A member 2 (Homo sapiens) (UniProt P43354); experiment: ATG_NURR1_TRANS: Attagene TRANS-FACTORIAL HepG2 Assay for human Nuclear Receptor Related Protein 1 (NURR1) (AID 2282985; active = hit-call score of the fitted dose curve at least 0.9, where 1 is the maximum); settings: HepG2 Attagene TRANS reporter, mRNA readout
How it was run: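 Chimeric NR-Gal4 proteins were expressed in human HepG2 cells bearing GAL4-UAS reporter units, and induced reporter mRNA was quantified 24 h post-dosing by RT-PCR and capillary electrophoresis.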

[16] = ATG_NF_kB_CIS: Attagene CIS-FACTORIAL HepG2 Assay for human Nuclear Factor Kappa B (NF-kB) (AID 2282991); settings: HepG2 Attagene cis-factorial NF-kB reporter mRNA; actives raise or lower the signal
How it was run: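 Readout is reporter transcript level, gain or loss versus DMSO, measured 24 h post-dose via RT-PCR, fluorescent labelling and capillary electrophoresis. Human HepG2 liver cells carried transiently transfected CIS reporter constructs reflecting endogenous factors.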

[17] = ATG_NRF2_ARE_CIS: Attagene CIS-FACTORIAL HepG2 Assay for human Nuclear Factor Erythroid 2 Related Factor 2 (NFR2) response to Antioxidant Response Elements (ARE) (AID 2282992); settings: HepG2 Attagene ARE/NRF2 reporter, transcription factor activity; actives raise or lower the signal;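 as to AC50: reporter mRNA level measured by RT-PCR and capillary electrophoresis fluorescence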
How it was run: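 Using transiently transfected HepG2 cells exposed for 24 h, reporter mRNA levels were determined by RT-PCR with fluorescent primer extension and capillary electrophoresis, analysed for gain or loss of signal against DMSO.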

[18] = molecular target: Bile acid receptor (Homo sapiens) (UniProt Q96RI1); experiment: ATG_FXR_TRANS: Attagene TRANS-FACTORIAL HepG2 Assay for Farnesoid X Receptor (FXR) (AID 2282979; active = hit-call score of the fitted dose curve at least 0.9, where 1 is the maximum;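 also: hits raise reporter mRNA above DMSO so AC50 marks FXR activation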); settings: HepG2 Attagene TRANS FXR-GAL4 reporter transcription
How it was run: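 HepG2 cells transiently transfected with reporter constructs in which a chimeric FXR-GAL4 protein drives a GAL4-UAS reporter; 24 h compound exposure. Reporter mRNA measured by RT-PCR, FAM labelling, HpaI digestion and capillary electrophoresis; gain-of-signal versus DMSO.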

Myc proto-oncogene protein (Homo sapiens), sequence (P01106 whole entry, looked up): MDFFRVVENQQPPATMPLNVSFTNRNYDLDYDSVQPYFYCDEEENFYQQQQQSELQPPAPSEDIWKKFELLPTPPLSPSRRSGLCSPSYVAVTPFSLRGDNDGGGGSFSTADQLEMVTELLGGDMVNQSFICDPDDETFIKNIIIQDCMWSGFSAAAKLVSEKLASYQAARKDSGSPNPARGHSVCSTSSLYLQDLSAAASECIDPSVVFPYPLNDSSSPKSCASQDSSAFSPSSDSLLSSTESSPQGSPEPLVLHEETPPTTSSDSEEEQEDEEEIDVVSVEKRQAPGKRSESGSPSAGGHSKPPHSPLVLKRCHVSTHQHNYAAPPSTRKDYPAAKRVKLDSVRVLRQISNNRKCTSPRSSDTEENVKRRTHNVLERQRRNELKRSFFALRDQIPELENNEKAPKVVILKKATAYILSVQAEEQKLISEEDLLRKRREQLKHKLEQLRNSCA
Hepatocyte nuclear factor 4-alpha (Homo sapiens), sequence (P41235 whole entry, looked up, the tested form may be a part): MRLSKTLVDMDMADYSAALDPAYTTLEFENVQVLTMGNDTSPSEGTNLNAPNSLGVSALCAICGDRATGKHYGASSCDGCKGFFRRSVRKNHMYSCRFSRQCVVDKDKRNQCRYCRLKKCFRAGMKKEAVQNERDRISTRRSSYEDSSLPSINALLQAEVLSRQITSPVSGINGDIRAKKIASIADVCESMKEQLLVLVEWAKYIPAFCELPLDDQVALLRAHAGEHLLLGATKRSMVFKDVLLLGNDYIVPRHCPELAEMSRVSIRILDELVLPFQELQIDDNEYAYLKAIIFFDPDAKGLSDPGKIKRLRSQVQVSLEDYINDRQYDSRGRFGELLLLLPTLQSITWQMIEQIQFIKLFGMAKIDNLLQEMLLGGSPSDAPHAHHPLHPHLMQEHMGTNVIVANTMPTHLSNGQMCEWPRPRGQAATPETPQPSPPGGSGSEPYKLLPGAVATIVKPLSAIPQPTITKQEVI
Transcriptional activator Myb (Homo sapiens), sequence (P10242 whole entry, looked up): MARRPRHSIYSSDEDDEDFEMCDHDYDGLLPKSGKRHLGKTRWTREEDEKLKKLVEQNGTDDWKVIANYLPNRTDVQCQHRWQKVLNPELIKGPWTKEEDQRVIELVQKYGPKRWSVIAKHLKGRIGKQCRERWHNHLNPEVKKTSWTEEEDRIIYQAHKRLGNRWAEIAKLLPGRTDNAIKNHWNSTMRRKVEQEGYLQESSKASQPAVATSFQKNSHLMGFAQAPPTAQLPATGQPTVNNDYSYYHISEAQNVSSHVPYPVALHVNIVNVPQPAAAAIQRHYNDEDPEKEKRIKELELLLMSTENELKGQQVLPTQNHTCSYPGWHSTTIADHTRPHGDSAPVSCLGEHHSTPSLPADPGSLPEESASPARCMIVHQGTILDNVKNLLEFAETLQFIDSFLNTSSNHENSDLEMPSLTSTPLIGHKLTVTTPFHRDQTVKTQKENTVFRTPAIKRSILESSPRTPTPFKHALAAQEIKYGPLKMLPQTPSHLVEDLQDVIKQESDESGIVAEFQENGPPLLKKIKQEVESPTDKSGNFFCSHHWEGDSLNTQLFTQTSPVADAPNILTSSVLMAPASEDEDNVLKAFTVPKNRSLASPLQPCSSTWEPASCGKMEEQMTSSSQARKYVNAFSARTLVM
Cellular tumor antigen p53 (Homo sapiens), sequence (P04637 whole entry, looked up, the tested form may be a part): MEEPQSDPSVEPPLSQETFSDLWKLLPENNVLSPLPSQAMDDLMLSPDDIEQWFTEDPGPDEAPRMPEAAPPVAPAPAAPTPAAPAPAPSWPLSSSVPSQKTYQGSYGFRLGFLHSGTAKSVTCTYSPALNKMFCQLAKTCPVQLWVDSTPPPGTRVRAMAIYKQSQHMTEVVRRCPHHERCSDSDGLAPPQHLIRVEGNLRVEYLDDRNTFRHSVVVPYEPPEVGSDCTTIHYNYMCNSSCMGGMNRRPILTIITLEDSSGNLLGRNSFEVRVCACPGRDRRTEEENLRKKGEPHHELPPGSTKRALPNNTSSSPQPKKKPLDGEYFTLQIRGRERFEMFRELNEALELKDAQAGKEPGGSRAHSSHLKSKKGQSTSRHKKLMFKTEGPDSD
Oxysterols receptor LXR-beta (Homo sapiens), sequence (P55055 whole entry, looked up, the tested form may be a part): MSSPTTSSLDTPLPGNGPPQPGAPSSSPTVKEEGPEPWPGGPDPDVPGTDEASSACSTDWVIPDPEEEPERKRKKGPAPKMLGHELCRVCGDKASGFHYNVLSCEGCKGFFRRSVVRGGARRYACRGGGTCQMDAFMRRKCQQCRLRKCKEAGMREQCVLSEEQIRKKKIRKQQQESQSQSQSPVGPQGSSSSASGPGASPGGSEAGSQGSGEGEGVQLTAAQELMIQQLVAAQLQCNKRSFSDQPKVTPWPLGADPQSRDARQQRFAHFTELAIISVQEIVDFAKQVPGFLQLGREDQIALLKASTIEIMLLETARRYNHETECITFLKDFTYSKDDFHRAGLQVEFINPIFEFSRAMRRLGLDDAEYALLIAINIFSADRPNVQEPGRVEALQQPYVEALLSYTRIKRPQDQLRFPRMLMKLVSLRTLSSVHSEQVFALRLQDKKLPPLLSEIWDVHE
Nuclear receptor subfamily 4 group A member 2 (Homo sapiens), sequence (P43354 whole entry, looked up, the tested form may be a part): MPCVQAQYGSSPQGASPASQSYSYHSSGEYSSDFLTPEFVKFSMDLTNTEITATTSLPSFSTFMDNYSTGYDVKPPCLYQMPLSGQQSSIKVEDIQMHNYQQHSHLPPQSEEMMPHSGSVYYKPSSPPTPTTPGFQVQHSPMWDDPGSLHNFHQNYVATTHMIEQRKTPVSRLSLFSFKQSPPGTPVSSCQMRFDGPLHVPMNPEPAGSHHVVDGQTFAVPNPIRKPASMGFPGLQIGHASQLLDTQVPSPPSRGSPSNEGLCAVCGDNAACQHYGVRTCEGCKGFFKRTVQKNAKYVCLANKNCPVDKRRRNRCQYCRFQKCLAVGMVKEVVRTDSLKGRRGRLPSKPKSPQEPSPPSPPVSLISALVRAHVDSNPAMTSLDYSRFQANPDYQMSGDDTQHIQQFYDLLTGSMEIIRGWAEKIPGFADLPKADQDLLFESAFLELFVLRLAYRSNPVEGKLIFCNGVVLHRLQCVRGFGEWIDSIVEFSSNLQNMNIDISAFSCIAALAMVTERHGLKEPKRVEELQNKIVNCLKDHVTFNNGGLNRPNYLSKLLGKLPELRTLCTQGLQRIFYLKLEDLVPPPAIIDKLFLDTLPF
Nuclear respiratory factor 1 (Homo sapiens), sequence (Q16656 whole entry, looked up): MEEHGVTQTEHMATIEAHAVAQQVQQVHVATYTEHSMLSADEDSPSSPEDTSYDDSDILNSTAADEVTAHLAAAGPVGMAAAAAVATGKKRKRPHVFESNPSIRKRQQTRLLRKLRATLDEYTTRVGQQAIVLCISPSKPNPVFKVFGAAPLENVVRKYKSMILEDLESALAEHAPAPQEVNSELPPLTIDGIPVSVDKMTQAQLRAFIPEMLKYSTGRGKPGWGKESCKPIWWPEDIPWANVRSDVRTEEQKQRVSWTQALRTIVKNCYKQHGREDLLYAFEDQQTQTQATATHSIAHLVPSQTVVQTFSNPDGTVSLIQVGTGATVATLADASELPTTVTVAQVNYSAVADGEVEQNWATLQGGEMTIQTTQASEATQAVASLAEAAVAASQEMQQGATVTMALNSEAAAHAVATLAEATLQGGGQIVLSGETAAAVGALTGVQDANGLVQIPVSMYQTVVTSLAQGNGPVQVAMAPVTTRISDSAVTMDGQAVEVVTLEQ
Bile acid receptor (Homo sapiens), sequence (Q96RI1 whole entry, looked up, the tested form may be a part): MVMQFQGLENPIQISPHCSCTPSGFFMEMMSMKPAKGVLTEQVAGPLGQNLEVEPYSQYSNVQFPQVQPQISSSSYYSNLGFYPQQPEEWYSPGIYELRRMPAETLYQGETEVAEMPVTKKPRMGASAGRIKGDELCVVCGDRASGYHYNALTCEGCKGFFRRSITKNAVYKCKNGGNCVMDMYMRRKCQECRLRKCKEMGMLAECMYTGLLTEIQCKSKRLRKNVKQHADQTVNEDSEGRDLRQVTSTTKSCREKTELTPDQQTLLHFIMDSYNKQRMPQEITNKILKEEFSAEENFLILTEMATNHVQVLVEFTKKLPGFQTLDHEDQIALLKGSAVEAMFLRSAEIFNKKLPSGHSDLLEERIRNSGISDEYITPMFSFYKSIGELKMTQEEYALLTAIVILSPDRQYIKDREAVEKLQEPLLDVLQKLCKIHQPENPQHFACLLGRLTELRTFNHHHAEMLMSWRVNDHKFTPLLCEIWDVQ

O=S1(=O)CCCO1
outcome [1]: inactive
outcome [2]: inactive
outcome [3]: inactive
outcome [4]: inactive
outcome [5]: inactive
outcome [6]: inactive
outcome [7]: inactive
outcome [8]: inactive
outcome [9]: inactive
outcome [10]: inactive
outcome [11]: inactive
outcome [12]: inactive
outcome [13]: inactive

CCCCCCCC/C=C\CCCCCCCC(=O)OC[C@@H](O)[C@H]1OC[C@H](O)[C@H]1O
outcome [14]: inactive
outcome [1]: inactive
outcome [3]: inactive
outcome [15]: inactive
outcome [4]: inactive
outcome [5]: inactive
outcome [6]: inactive
outcome [7]: inactive
outcome [16]: inactive
outcome [17]: inactive
outcome [8]: inactive
outcome [9]: inactive
outcome [10]: inactive
outcome [11]: inactive
outcome [12]: inactive
outcome [13]: inactive

OC[C@H]1O[C@@](CO)(O[C@H]2O[C@H](CO)[C@@H](O)[C@H](O)[C@H]2O)[C@@H](O)[C@@H]1O
outcome [18]: inactive
outcome [2]: inactive
outcome [3]: inactive
outcome [15]: inactive
outcome [4]: inactive
outcome [5]: inactive
outcome [6]: inactive
outcome [16]: inactive
outcome [8]: inactive
outcome [10]: inactive
outcome [11]: inactive
outcome [12]: inactive
outcome [13]: inactive

CCCCOC(=O)c1ccccc1
outcome [14]: inactive
outcome [2]: inactive
outcome [15]: inactive
outcome [4]: inactive
outcome [5]: inactive
outcome [6]: inactive
outcome [7]: inactive
outcome [16]: inactive
outcome [8]: inactive
outcome [9]: inactive
outcome [10]: inactive
outcome [11]: inactive
outcome [12]: inactive
outcome [13]: inactive

CCCCCCOC(=O)CC(CC(=O)OCCCCCC)(OC(=O)CCC)C(=O)OCCCCCC
outcome [1]: inactive
outcome [2]: inactive
outcome [15]: inactive
outcome [4]: inactive
outcome [5]: inactive
outcome [6]: inactive
outcome [16]: inactive
outcome [8]: inactive
outcome [10]: inactive
outcome [11]: inactive
outcome [12]: inactive
outcome [13]: inactive

CC(=O)c1ccccc1
outcome [14]: inactive
outcome [1]: inactive
outcome [4]: inactive
outcome [5]: inactive
outcome [6]: inactive
outcome [16]: inactive
outcome [17]: inactive
outcome [8]: inactive
outcome [9]: inactive
outcome [10]: inactive
outcome [11]: inactive
outcome [12]: inactive
outcome [13]: inactive

CNC(C)=O
outcome [2]: inactive
outcome [15]: inactive
outcome [4]: inactive
outcome [5]: inactive
outcome [6]: inactive
outcome [7]: inactive
outcome [17]: inactive
outcome [8]: inactive
outcome [10]: inactive
outcome [11]: inactive
outcome [12]: inactive
outcome [13]: inactive

CCOc1ccc2[nH]cc(C(=O)NCc3ccccc3)c(=O)c2n1
outcome [1]: inactive
outcome [2]: inactive
outcome [3]: inactive
outcome [15]: inactive
outcome [4]: inactive
outcome [5]: inactive
outcome [6]: inactive
outcome [7]: inactive
AC50 [17]: 9.32 µM (active)
outcome [8]: inactive
outcome [10]: inactive
outcome [11]: inactive
outcome [12]: inactive
outcome [13]: inactive

CC(C)CC(C)O (centres undefined)
outcome [1]: inactive
outcome [4]: inactive
outcome [5]: inactive
outcome [6]: inactive
outcome [7]: inactive
outcome [16]: inactive
outcome [17]: inactive
outcome [8]: inactive
outcome [10]: inactive
outcome [11]: inactive
outcome [12]: inactive
outcome [13]: inactive
